Bst PK mod – pyruvate kinase (B. stearothermophilus) modulation | purified pyruvate kinase, luminescence ATP production; ribose 5-phosphate activator present at AC10 | Potency, µM | 51,000 compounds, 1.2% hits; in the data active = potency below about 11 µM; inconclusive = mostly about 12 µM to 25 µM;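 the screen sought inhibitors and activators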;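 also: scaled between full activation by ribose 5 phosphate and full inhibition by luteolin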
FLuc inh – blocks Photinus pyralis firefly luciferase activity | purified firefly luciferase, luminescence, 8 min | 72,000 compounds, 2.2% hits | Potency, µM (series often up to 57.1 µM), without a hit: at the highest dose activity change, negative = inhibition, hits mostly inhibitors | P08659 | AID 411; also: % is scaled to controls: 0 for no effect and ±100 for the full control effect; nearly all actives have a fitted effect of over 40% in size
Target sequence (P08659 whole entry, looked up): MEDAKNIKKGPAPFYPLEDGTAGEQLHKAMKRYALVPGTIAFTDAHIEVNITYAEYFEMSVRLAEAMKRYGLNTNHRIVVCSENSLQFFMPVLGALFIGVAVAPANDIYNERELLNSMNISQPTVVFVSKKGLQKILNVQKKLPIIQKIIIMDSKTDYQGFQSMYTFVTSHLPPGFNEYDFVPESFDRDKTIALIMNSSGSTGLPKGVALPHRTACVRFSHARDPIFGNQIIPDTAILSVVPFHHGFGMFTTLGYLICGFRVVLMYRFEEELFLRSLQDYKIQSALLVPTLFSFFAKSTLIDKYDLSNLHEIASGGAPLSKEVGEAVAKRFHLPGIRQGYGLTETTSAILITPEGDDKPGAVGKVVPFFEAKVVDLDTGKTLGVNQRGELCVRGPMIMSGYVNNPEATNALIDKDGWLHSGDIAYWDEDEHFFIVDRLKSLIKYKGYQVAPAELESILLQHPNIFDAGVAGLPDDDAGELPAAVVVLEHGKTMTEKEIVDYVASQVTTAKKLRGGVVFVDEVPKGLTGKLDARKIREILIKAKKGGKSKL
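Firefly luciferase (PKLight detection mix) with 10 uM ATP in pH 7.2 imidazole buffer (KCl, MgCl2, Tween 20, BSA). Compounds tested across a concentration series (qHTS). Luminescence read after 8 min at ambient temperature.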
HEK293 cAMP cs – counter-screen for TSHR agonists: cAMP increase in parental HEK293; AID 938; 73,000 compounds, 2.5% hits; Potency, µM (titrated, usually from 57.1 µM), for the others: top-dose activation, actives largely listed as activators; parental HEK293 CNG cAMP sensor, membrane potential fluorescence; also: % of control where 0% means no effect; nearly all actives have a fitted effect of over 55% in size
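Parental HEK 293 cells stably expressing a modified CNG channel (no TSHR) report cAMP rise as membrane depolarization. Membrane potential dye with 100 uM RO 20-1724 was loaded for 60 min at room temperature, then compound added for 30 min; fluorescence read at 590 nm.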
TSHR agonist – activates the human thyroid stimulating hormone receptor; HEK293-CNG-TSHR cells (CNG channel as cAMP sensor), membrane potential dye, cAMP; 73,000 compounds, 0.48% hits; Potency, µM (titrated, usually from 57.1 µM), inactives show at the highest dose activation, hits mostly activators; P16473; active = well fitted activation curve with a large enough effect in the main read-out, with a control signal flat, not every such curve was filed as active; inconclusive = small, poorly fitted or top-dose-only effect, or a change in a side signal; inactive = no such curve, though single readings can be large or run the other way; % of control where 0% means no effect;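 also: the control signal comes from parental cells without the receptor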
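HEK 293 cells stably expressing TSHR and a modified CNG channel, with CNG-only parental cells as counterscreen, were preloaded 60 min at room temperature with membrane potential dye containing 100 uM RO 20-1724. Compound exposure was 30 min, and depolarization was read as fluorescence at 590 nm.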
Tau fil binding – binds recombinant human tau filaments; recombinant tau filaments, thioflavin S fluorescence, 15 h; filaments grown with octadecylsulfate alongside compound; 71,000 compounds, 2% hits; Potency, µM (series often up to 57.1 µM), inactives show top-dose activity change, negative = inhibition; P10636;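 also: % is scaled to controls: 0 for no effect and ±100 for the full control effect; actives lower thioflavin S fluorescence by blocking filaments or displacing dye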
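Recombinant tau protein (human, 1 uM final) plus 30 uM ODS in HEPES pH 7.4 with NaCl, DTT and thioflavine S. Compound present from the start; fluorescence at 510 nm after 15 h, 37 C.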
15-hLO inh – 15-hLO (ALOX15) enzyme inhibition. purified 15hLO-1, xylenol orange hydroperoxide absorbance. 74,000 compounds, 1.4% hits. Potency, µM (highest dose often 57.1 µM), inactives show top-dose activity change, negative = inhibition, usual class: inhibitors. P16050; also: % is scaled to controls: 0 for no effect and ±100 for the full control effect; nearly all actives have a fitted effect of over 55% in size
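Purified human 15hLO-1 (40 nM) in 25 mM Hepes pH 7.5, 0.01% Triton X-100, preincubated 15 min RT with compound, then 50 uM arachidonic acid for 6 min. Hydroperoxide read by ferrous/xylenol orange, 30 min; 573/405 nm absorbance ratio gave progress.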
* marks the source's active call; other numbers are inactive results; i = inactive; ? = inconclusive; . = not tested or not shown; [ ] = another dose, or the depositor's remark. Hits are enriched below; roughly 7.8% of the tested compounds scored in any of these assays. Unless noted, calls follow the shape of the dose curve; as a rule, active = well fitted curve in the direction sought with a large enough effect; inconclusive = small, poorly fitted or top-dose-only effect, or another doubt; inactive = no such curve, though single readings can be large; an effect the other way counts as inactive or inconclusive. Potency is read from the fitted curve at half-maximal effect.

SMILES | Bst PK mod | FLuc inh | HEK293 cAMP cs | TSHR agonist | Tau fil binding | 15-hLO inh
Cc1nonc1NC(=O)CSc1nnc(-c2ccoc2C)n1C | >57 | 2% | 10% | 3% | 12% | -8%
O=C(/C=C/Nc1ccccc1Br)c1ccccn1 | . | 0.1µM* | 2% | -3% | 38% | -12%
c1ccc(COn2nnc3ccccc32)c(COn2nnc3ccccc32)c1 | >57 | 0% | 25µM* | ? | 5% | -14%
COc1ccc(NC(=O)/C=C\c2ccc(Cl)cc2)cc1 | . | 13µM* | ? | ? | -12% | -11%
O=C(c1cccc(F)c1)N1CCC2(CC1)CN(Cc1ccccc1)C2 | . | 1%[11.4 µM] | ? | ? | -1% | 2%
O=C(Nc1ccc(-c2nc3cccnc3s2)cc1)c1ccco1 | . | 3.2µM* | ? | ? | 64% | 25µM*
Nc1c2ccccc2nc2c(O)cccc12 | . | 2%[25.5 µM] | -7%[25.6 µM] | -8%[25.6 µM] | 0%[25.6 µM] | 14%[25.6 µM]
Cc1ccc(C(=O)Nc2ccc3c(c2)nc2n3CCSC2)cc1 | ? | 7.9µM* | -8% | -2% | -2% | 7%
CCOC(=O)Cn1nnnc1C(CC)N(Cc1cccs1)Cc1cc2cc(C)ccc2[nH]c1=O (stereo not drawn) | >57 | 0% | 4µM* | ? | 34% | -25%
CCOCCCn1c(=N)c(C(=O)NCc2ccc3c(c2)OCO3)cc2c(=O)n3ccccc3nc21 | >57 | 5% | -122% | ? | 5µM* | 5%
O=S(=O)(O)c1ccccc1 | . | . | ? | ? | 9% | -17%
O=C1CCCC(O)=C1C(C#Cc1ccccc1)C1=C(O)CCCC1=O | >57 | -14% | -9% | -2%[11.4 µM] | -10% | 7.9µM*
Cc1cnc(CNc2nc(-c3ccoc3)nc3ccccc23)cn1 | . | -3%[2.29 µM] | ? | ? | 0% | 8%
CCOCC(=O)Nc1nc2ccc(S(C)(=O)=O)cc2s1 | >57 | -1% | 5% | 1% | -15% | 1%
C[C@@]12CC[C@H]3[C@H](CC=C4C[C@@H](O)CC[C@@]43C)[C@@H]1CC[C@@H]2N(CCO)CCO | . | 3%[11.4 µM] | -12%[11.4 µM] | 0%[11.4 µM] | 15%[11.4 µM] | 5%[11.4 µM]
COC(=O)c1cn(C(=O)c2cccs2)c2ccccc12 | >57 | 2% | ? | ? | 1% | -23%
COc1cc(C2c3c(oc4ccccc4c3=O)C(=O)N2c2ccc(C)cn2)ccc1O (stereo not drawn) | . | -1% | -20% | -26% | 13µM* | -6%
Cc1ccc2cc3cc(C(=O)N4CC(C)CC(C)C4)oc3nc2c1 (stereo not drawn) | . | -7% | 27% | 26% | 4% | -6%
CS(=O)(=O)N1CCN(C(=O)c2ccc(-c3ccccc3)cc2)CC1 | . | 2% | 4% | 3% | 15% | 4%
CN(C)Cc1nsc(N(C)C)n1 | . | 0%[11.4 µM] | 10%[11.4 µM] | -3%[11.4 µM] | 7%[11.4 µM] | 5%[11.4 µM]
N#CCCn1c(=O)c(-c2ccccc2)nc2cnc(Oc3ccccc3)nc21 | . | 2%[11.4 µM] | 11%[2.29 µM] | -3% | -28% | 3%
COc1ccc(NC(=O)c2cc(Cl)ccc2NC(=O)c2ccco2)c(OC)c1 | >57 | -10% | 25µM* | ? | i | -15%
COc1ccc(N(C(=O)c2ccco2)S(=O)(=O)c2cc(OC)ccc2OC)cc1 | >57 | 1% | 16µM* | ? | -16% | -1%
O=C(CCN1CCN(c2ccccc2F)CC1)Nc1ccccc1F | >57 | -1% | 29% | 18% | -25% | -21%
COc1cccc(NC(=O)COC(=O)c2ccco2)c1 | >57 | -47% | -1% | 12% | -19% | 1%
SMILES | Bst PK mod | FLuc inh | HEK293 cAMP cs | TSHR agonist | Tau fil binding | 15-hLO inh
Cc1cc(C)n(-c2nc3ccccc3nc2N2CCCCCC2)n1 | >57 | 2% | 20µM* | ? | ? | -12%
CCOc1ccccc1C(=O)Nc1cc(OC)ccc1OC | . | . | 25µM* | ? | . | -12%
CC(=O)OC[C@H]1O[C@@H](O/N=C(\C)CCN2CCCc3nc(C)c(C)cc32)[C@H](OC(C)=O)[C@@H](OC(C)=O)[C@H]1OC(C)=O | . | 1%[11.4 µM] | -2%[11.4 µM] | -2%[11.4 µM] | . | 3%[11.4 µM]
CN(C)c1ccc(-c2cncnc2Nc2ccc(F)cc2)cc1 | . | -3%[2.29 µM] | -3% | -8% | -10% | 2.5µM*
CCCC[C@@H]1C[C@H]1C(NC(=O)c1ccco1)c1ccccc1 (stereo partly drawn) | . | . | 16µM* | ? | 1% | .
N#Cc1c(/N=C/c2cccs2)sc2c1CCCCC2 | 1.1* | 2µM* | 4% | 22% | 13µM* | -10%
COc1cc(O)c(C(=O)/C=C/c2ccc(O)c(OC)c2)c(OC)c1 | . | . | . | . | . | -40%
Cc1noc(C)c1C(=O)N1CCC[C@@]2(CCN(c3ncccn3)C2)C1 | . | 1%[11.4 µM] | 8% | 6% | 3% | 8%
CCOc1ccccc1N1CCN(S(=O)(=O)c2ccc3c4c(cccc24)C(=O)N3)CC1 | >57 | 1% | -13% | 0% | 16µM* | -24%
COc1ccc(OC)c(Nc2nc(-c3sc(C)nc3C)cs2)c1 | . | 1% | -12% | -13% | -21% | -13%
CC12CCCC(O)(C1)C1CC(C)(C)C1CC2 (stereo not drawn) | . | . | . | . | . | 3%
Cc1cc2oc(=O)cc(CN3CCN(Cc4ccc5c(c4)OCO5)CC3)c2cc1C | >57 | -1% | -21% | 2.5µM* | 1% | -1%
Clc1ccc(-n2ncc3c(NCC4CCCO4)ncnc32)cc1 (stereo not drawn) | . | 5µM* | ? | ? | 10% | 10%
CCOC(=O)CSC1=C(C#N)C(c2ccc(F)cc2)C(C(C)=O)=C(C)N1 (stereo not drawn) | >57 | 0% | 3% | -24% | 12% | -9%
CCOC(=O)c1ccccc1NC(=O)C1COc2ccccc2O1 (stereo not drawn) | . | 2% | 25µM* | ? | 10% | -11%
COc1ccc(C(=O)CSc2nnc(-c3ccc(S(=O)(=O)N4CCOCC4)cc3)o2)cc1 | >57 | 4% | 5% | 14% | -4% | -10%
CCCC[C@@H]1C[C@H]1C(NC(=O)c1ccccc1)c1ccccc1C(F)(F)F (stereo partly drawn) | . | . | ? | ? | -11% | .
COc1ccc(N2CCN(Cc3cc(=O)oc4ccc(Cl)cc34)CC2)cc1 | >57 | 2% | 5% | 9% | -13% | 4%
CCNc1ncc2nc(C)c(=O)n(C3CC3)c2n1 | . | 1%[11.4 µM] | 9% | 3% | 1% | 0%
N#CCCn1c(=O)c(-c2cccs2)nc2cnc(OCc3ccccc3)nc21 | . | -1%[11.4 µM] | 12% | -7% | 60% | 1%
COCCCNC(=O)C(C#N)c1nc2ccccc2nc1N1CCCC1 (stereo not drawn) | >26 | 3%[25.5 µM] | . | . | . | .
O=C(c1cccc(F)c1)N1CCC2(CC1)CN(c1cccc(-c3ccccc3)c1)C2 | . | -5%[11.4 µM] | 18% | 18% | -12% | -9%
